The text below walks through data of PubChem BioAssay (NCATS).

A short description of assay [1]: Quantitative High-Throughput drug screen in 47 multiple myeloma cell lines against the NCATS MIPE library collection: KMS12PE_JCRB cell viability assay (AID 1918972). Note: nearly all actives have a fitted effect of over 30% in size. The gist of the method: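 CellTiter-Glo ATP luminescence gave viability after 48 h compound treatment at 37C of 500 multiple myeloma cells per well. Normalisation used DMSO-only wells as 100% and media-only wells as 0% viability; primary qHTS of approved and investigational drugs.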

Assay [2] can be described thus: Quantitative High-Throughput drug screen in 47 multiple myeloma cell lines against the NCATS MIPE library collection: KMS26_JCRB cell viability assay (AID 1918975). Note: nearly all actives have a fitted effect of over 45% in size. The gist of the method: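 qHTS of the MIPE 4.0 collection: 500 myeloma cells/well, 48 h drug exposure at 37C in 5% CO2, then CellTiter-Glo for 5 min at room temperature before luminescence reading.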
Assay [3] can be described thus: Quantitative High-Throughput drug screen in 47 multiple myeloma cell lines against the NCATS MIPE library collection: MMM1_PLB cell viability assay (AID 1918976). Note: nearly all actives have a fitted effect of over 35% in size. The gist of the method: (§1)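 ATP-based CellTiter-Glo luminescence after 48 h drug exposure (37 °C, 5% CO2) of 500 myeloma cells per well. DMSO-only wells set 100% viability, media-only wells 0%; MIPE 4.0 library added by pin tool.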

A short description of assay [4]: Quantitative High-Throughput drug screen in 47 multiple myeloma cell lines against the NCATS MIPE library collection: NCIH929_DSMZ cell viability assay (AID 1918978). Note: nearly all actives have a fitted effect of over 35% in size. The gist of the method:
as §1

Assay [5] is described as follows: Quantitative High-Throughput drug screen in 47 multiple myeloma cell lines against the NCATS MIPE library collection: MM1S_ATCC cell viability assay (AID 1918980). Note: nearly all actives have a fitted effect of over 45% in size. The gist of the method:
as §1

Assay [6] is described as follows: Quantitative High-Throughput drug screen in 47 multiple myeloma cell lines against the NCATS MIPE library collection: MM1R_ATCC cell viability assay (AID 1918981). Note: nearly all actives have a fitted effect of over 35% in size. The gist of the method: as §1
The nature of assay [7]: Quantitative High-Throughput drug screen in 47 multiple myeloma cell lines against the NCATS MIPE library collection: KMS28PE_JCRB cell viability assay (AID 1918983). Note: nearly all actives have a fitted effect of over 35% in size. The gist of the method: as §1
Assay [8] is described as follows: Quantitative High-Throughput drug screen in 47 multiple myeloma cell lines against the NCATS MIPE library collection: L363_DSMZ cell viability assay (AID 1918984). Note: nearly all actives have a fitted effect of over 40% in size. The gist of the method: as §1
Assay [9] in a line: Quantitative High-Throughput drug screen in 47 multiple myeloma cell lines against the NCATS MIPE library collection: KMS34_JCRB cell viability assay (AID 1918985). Note: nearly all actives have a fitted effect of over 40% in size. The gist of the method:
as §1

Assay [10] is described as follows: Quantitative High-Throughput drug screen in 47 multiple myeloma cell lines against the NCATS MIPE library collection: OCIMY7_PLB cell viability assay (AID 1918987). Note: nearly all actives have a fitted effect of over 65% in size. The gist of the method:
as §1

Assay [11] is described as follows: Quantitative High-Throughput drug screen in 47 multiple myeloma cell lines against the NCATS MIPE library collection: OCIMY5_PLB cell viability assay (AID 1918988). Note: nearly all actives have a fitted effect of over 65% in size. The gist of the method:
as §1

Assay [12] in a line: Quantitative High-Throughput drug screen in 47 multiple myeloma cell lines against the NCATS MIPE library collection: SKMM1_PLB cell viability assay (AID 1919863). Note: nearly all actives have a fitted effect of over 35% in size. The settings on record: SKMM1 myeloma viability, CellTiter-Glo ATP, 48 h; viability: active compounds read low. The gist of the method: as §1
(In general: Cellular ATP, detected with luciferase, serves as a proxy for viable cell number.)

Assay [13] in a line: Quantitative High-Throughput drug screen in 47 multiple myeloma cell lines against the NCATS MIPE library collection: U266_ATCC cell viability assay (AID 1919864). Note: nearly all actives have a fitted effect of over 35% in size. The gist of the method:
as §1

Assay [14] is described as follows: Quantitative High-Throughput drug screen in 47 multiple myeloma cell lines against the NCATS MIPE library collection: XG6_PLB cell viability assay (AID 1919865). Note: nearly all actives have a fitted effect of over 40% in size. The gist of the method:
as §1

Assay [15] in a line: Quantitative High-Throughput drug screen in 47 multiple myeloma cell lines against the NCATS MIPE library collection: OCIMY1_PLB cell viability assay (AID 1918979). Note: nearly all actives have a fitted effect of over 35% in size. The gist of the method:
as §1

Assay [16] in a line: Quantitative High-Throughput drug screen in 47 multiple myeloma cell lines against the NCATS MIPE library collection: MOLP8_DSMZ cell viability assay (AID 1918977). Note: nearly all actives have a fitted effect of over 45% in size. The gist of the method:
as §1

A short description of assay [17]: Quantitative High-Throughput drug screen in 47 multiple myeloma cell lines against the NCATS MIPE library collection: LP1_DSMZ cell viability assay (AID 1918982). Note: nearly all actives have a fitted effect of over 35% in size. The gist of the method:
as §1

The nature of assay [18]: Quantitative High-Throughput drug screen in 47 multiple myeloma cell lines against the NCATS MIPE library collection: OPM1_PLB cell viability assay (AID 1918989). Note: nearly all actives have a fitted effect of over 40% in size. The gist of the method: as §1
A short description of assay [19]: Quantitative High-Throughput drug screen in 47 multiple myeloma cell lines against the NCATS MIPE library collection: KMS21BM_JCRB cell viability assay (AID 1918974). To be noted: ATP luminescence, 48 h; viability: at 45.8 µM (top of the series). The gist of the method:
(§2)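 Luminescent ATP measurement with CellTiter-Glo gives viability, scaled between DMSO-only wells (100%) and media-only wells (0%). Cells, 500 per well, faced library compounds for 48 hours at 37C.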

The nature of assay [20]: Quantitative High-Throughput drug screen in 47 multiple myeloma cell lines against the NCATS MIPE library collection: KMS20_JCRB cell viability assay (AID 1918973). Note: nearly all actives have a fitted effect of over 45% in size. The gist of the method:
as §2

SMILES strings stand for the structures. Inconclusive results are not listed. Values without a mark were called inactive. The source made the active and inactive calls. Calls come from the whole dose curve; as a rule, active = well fitted curve in the direction sought with a large enough effect; inconclusive = small, poorly fitted or top-dose-only effect, or another doubt; inactive = no such curve, though single readings can be large; an effect the other way counts as inactive or inconclusive.
Potency is the fitted concentration of half-maximal effect.

For the compound `COC[C@H]1OC(=O)c2coc3c2[C@@]1(C)C1=C(C3=O)[C@@H]2CC[C@H](O)[C@@]2(C)C[C@@H]1OC(C)=O`, the Potency was 6620 nM (active) in assay [1]; 3320 nM (active) in assay [2]; 1050 nM (active) in assay [3]; 209 nM (active) in assay [4]; 2350 nM (active) in assay [5]; 332 nM (active) in [6]. Moreover, the Potency in assay [7] was 1320 nM (active); in assay [8], 2350 nM (active); in assay [9] it was 2090 nM (active); in assay [10] it was 418 nM (active); in assay [11], 10500 nM (active); in assay [12], 7430 nM (active). Further, the Potency in assay [13] was 16600 nM (active); in assay [14], 4180 nM (active).

Take `C[C@]12Cc3cn[nH]c3C[C@@H]1CC[C@@H]1[C@H]2CC[C@@]2(C)[C@H]1CC[C@]2(C)O`: the Potency result in assay [1], in assay [4], in [15], in assay [5], in assay [9] and in [10] was “inactive” in each case. For the same compound, the Potency entry in [13] and in assay [14] was “inactive” throughout. For the same compound, the results for the Potency in assay [3], in [11] and in [12] were 23500 nM (active), 13200 nM (active) and 3320 nM (active), respectively.

For `CC=C(C)C(=O)O[C@H]1C(C)=C2[C@@H]3OC(=O)[C@@](C)(O)[C@@]3(O)[C@@H](OC(=O)CCC)C[C@](C)(OC(C)=O)[C@@H]2[C@@H]1OC(=O)CCCCCCC`, the Potency was 29.6 nM (active) in [2]; 23.5 nM (active) in [3]; 41.8 nM (active) in assay [16]; 332 nM (active) in [4]; 105 nM (active) in assay [15]; 18.7 nM (active) in assay [5]. For the same compound, the Potency in [6] was 16.6 nM (active); in assay [17], 29.6 nM (active); in [7] it was 132 nM (active); in [9], 16.6 nM (active); in assay [10], 264 nM (active); in [11], 10.5 nM (active). In addition, the Potency in assay [18] is 264 nM (active); in assay [13], 935 nM (active); in assay [14], 372 nM (active).

With `CC1=NN=C(c2ccc(N)cc2)c2cc3c(cc2C1)OCO3`, the Potency in [19] was 14800 nM (active); in [11], 18700 nM (active). Further, the Potency result in assay [2], in [4], in [6], in assay [17], in assay [18] and in assay [14] was “inactive” in each case. In [12], the viability is 125%.

With `CC(=Cc1csc(C)n1)[C@@H]1C[C@H]2O[C@]2(C)CCC[C@H](C)[C@@H](O)[C@@H](C)C(=O)C(C)(C)[C@@H](O)CC(=O)O1`, the viability in assay [19] was 80.2% (active). Besides, the Potency result in [3], in assay [16], in assay [15], in assay [5], in [17] and in assay [9] was “inactive” each time. The Potency entry in assay [10] and in assay [14] was “inactive” each time.

Turning to `COC1=C[C@@H]2[C@@H]3Cc4ccc(OC)c(O)c4[C@]2(CCN3C)CC1=O`, the Potency in assay [20] was 1660 nM (active); in assay [5], 1660 nM (active); in assay [8], 2960 nM (active); in assay [10], 3320 nM (active); in [11], 1660 nM (active); in assay [18] it was 9350 nM (active). Moreover, the Potency was 2350 nM (active) in assay [13] and 1180 nM (active) in assay [14]. In addition, the Potency result in [16] and in [7] was “inactive” each time.

As for `CC(C)[C@H]1C(=O)N[C@H](CO)Cc2c[nH]c3cccc(c23)N1C`, the Potency result in assay [19], in [2], in assay [3], in [15], in assay [6] and in [8] was “inactive” each time. The Potency result in [9], in assay [11] and in assay [13] was “inactive” throughout. In addition, the Potency is 166 nM (active) in assay [16], 264 nM (active) in assay [7], 372 nM (active) in [18] and 93.5 nM (active) in [14].

In the case of `COc1ccc(C(=O)c2c(C)n(CCN3CCOCC3)c3cc(I)ccc23)cc1`, the Potency was 20900 nM (active) in assay [1]; 8330 nM (active) in assay [8]; 20900 nM (active) in [9]; 5900 nM (active) in assay [10]; 9350 nM (active) in assay [11]; 18700 nM (active) in assay [18]. In addition, the Potency in [12] is 16600 nM (active); in assay [14], 10500 nM (active). Besides, the Potency result in assay [5] was “inactive”.

Consider `Cc1nc(-c2ccc(-c3ccc(C(=O)N4CCc5cc6c(cc54)C4(CCN(C)CC4)CO6)cc3)c(C)c2)no1`, for which the Potency result in [5], in assay [6], in assay [17] and in assay [18] was “inactive” each time.

For the compound `CCOC(=O)c1cncn1[C@H](C)c1ccccc1`, the Potency entry in assay [2], in [4], in assay [15], in assay [6], in assay [17] and in assay [10] was “inactive” throughout. Further, the Potency entry in assay [11], in assay [13] and in assay [14] was “inactive” throughout. The Potency in assay [3] and in [12] was 7430 nM (active) throughout.

Consider `O=C(N[C@H]1CN2CCC1CC2)c1ccc(Cl)cc1`, for which the Potency was 37200 nM (active) in assay [19], 2960 nM (active) in [5], 4180 nM (active) in assay [13] and 8330 nM (active) in assay [14]. Also, the Potency entry in [2], in assay [6], in assay [17], in [7], in [9] and in assay [18] was “inactive” each time.

In the case of `O=C(NCC1CCOCC1)c1cnc(Nc2ccc(Cl)cc2Cl)nc1C(F)(F)F`, the Potency result in assay [2], in assay [7], in assay [9] and in assay [18] was “inactive” in each case. For the same compound, the Potency in assay [3] is 20900 nM (active); in [4], 4690 nM (active); in assay [5] it was 3320 nM (active); in assay [13], 8330 nM (active); in assay [14], 6620 nM (active).

In general, viability refers to a read-out of living cells in per cent, often relative to untreated cells.
